Source: PubChem BioAssay (several laboratories)
An excerpt weighted towards active compounds, which were near 3.7% of everything screened.
Anthrax LF prot: Bacillus anthracis LF protease inhibitors, primary screen, biochemical, multiplex microsphere, MLPCN library; Lethal factor (Bacillus anthracis), P15917; multiplex microsphere protease cleavage assay; inhibition, % at 10 µM; 360,000 compounds, 0.12% hits; AID 588501, 2011; further: plate controls were buffer without enzyme for full effect and enzyme alone for no effect
BoNT A protease: BoNT/A light chain protease inhibitors, primary screen, biochemical, flow cytometry, MLPCN library; AID 588499, 2011; multiplex microsphere protease substrate cleavage; inhibition, % at 10 µM; 360,000 compounds, 0.17% hits; further: plate controls were buffer without enzyme for full effect and enzyme alone for no effect
BoNT F protease: BoNT/F light chain protease inhibitors, primary screen, biochemical, flow cytometry, MLPCN library. Botulinum neurotoxin type F light chain protease (Clostridium botulinum). AID 588497, 2011. Multiplex microsphere protease cleavage assay. inhibition, % at 10 µM. 360,000 compounds, 0.22% hits; in the data active means inhibition above about 35%, passing the limit was not always enough; further: plate controls were buffer without enzyme for full effect and enzyme alone for no effect
Bead autofluor: compound fluorescence in toxin protease inhibitor counterscreen; compound autofluorescence counterscreen, microsphere flow cytometry; active compounds read high; fluorescence intensity (no concentration beside the values); 360,000 compounds, 3.1% hits; in the data active means fluorescence intensity above about 16000
MazEF act: activators of E. coli MazEF toxin-antitoxin RNase, primary screen, biochemical, fluorescence, uHTS. Endoribonuclease toxin MazF (Escherichia coli (strain K12)), P0AE70. FAM/BHQ RNA-DNA oligo cleavage fluorescence, 5 h. activation, % at 20 µM. 350,000 compounds, 0.32% hits. AID 504720, 2011; in the data active means activation above about 50%
Target sequence (P0AE70 whole entry, looked up): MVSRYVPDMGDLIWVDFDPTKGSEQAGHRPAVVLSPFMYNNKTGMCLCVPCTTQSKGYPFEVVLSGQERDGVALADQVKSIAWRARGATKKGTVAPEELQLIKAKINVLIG
BoNTA LC inh 2: BoNT/A light chain protease inhibitors, confirmation, biochemical, flow cytometry, cherry pick 2. shares compounds with BoNT A protease. multiplex microsphere protease cleavage assay. inhibition, % at 10 µM. 150 compounds, 10% hits. AID 602325, 2012; in the data active means inhibition above about 24%
LF protease CP2: Bacillus anthracis LF protease inhibitors, confirmation, biochemical, multiplex microsphere | shares compounds with BoNT A protease | multiplex microsphere protease cleavage assay | inhibition, % at 10 µM | 150 compounds, 7% hits; in the data active means inhibition above about 25%
BoNTF LC inh 2: BoNT/F light chain protease inhibitors, confirmation, biochemical, flow cytometry, cherry pick 2; shares compounds with BoNT A protease; multiplex microsphere protease cleavage assay; inhibition, % at 10 µM; 150 compounds, 7% hits; in the data active means inhibition above about 25%
An asterisk follows results filed as active; ? = inconclusive; / = no result given. Unless noted, no stated cut-off is given here; in the data, active means inhibition above about 30%; inconclusive means no clear call, values can overlap the other calls; inactive means below that.

SMILES	Anthrax LF prot	BoNT A protease	BoNT F protease	Bead autofluor	MazEF act	BoNTA LC inh 2	LF protease CP2	BoNTF LC inh 2
O=C(CCc1n[nH]c(=O)[nH]c1=O)N1CCOCC1	0	0	4	6245	6	/	/	/
CN(CC(=O)NC1CCN(Cc2ccccc2)CC1)S(=O)(=O)c1ccc(Cl)cc1	54*	14	74*	4359	7	8	8	21
Cc1cc2ccccc2n1CCNC(=O)Cc1cccc2ccccc12	-124	55*	-116	1162	11	12	10	-5
Cc1ccc(C)c(OCCC(=O)OCC(=O)NNC(=O)c2ccccc2)c1	/	/	/	/	-4	/	/	/
O=C(Nc1ccccc1C(=O)O)c1cccc(NC(=O)c2ccccc2Br)c1	-7	-2	?	4086	-6	/	/	/
COc1ccc(-c2nc3cc(C)c(Br)c(C)n3c2Cc2ccc(C)cc2)cc1OC	3	3	-7	5963	/	/	/	/
Nc1ccc(-c2c3ccccc3nc3ccccc23)cc1	-4	1	?	3969	0	/	/	/
Cc1cc2ccccc2n1CCNC(=O)COc1ccccc1	-63	84*	-88	1122	-15	77*	50*	-14
COC(=O)c1c(C(=O)OC)c2c(-c3ccccc3)cc3cccc1n32	37*	37*	19	4190	-10	8	3	-6
